# An excerpt weighted towards active compounds, which were near 1.7% of everything screened.
# GSTO1 inh – blocks human GSTO1 in RBBP9 counter-screen | AID 1974 | 1.1% of 300,000 active | inhibition, % at 5.96 µM | recombinant GSTO1, activity-based probe fluorescence polarization;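 active = inhibition above the campaign mean inhibition plus 3 SD, cut at about 35% in these data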;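 also: 0% = GSTO1-1 with DMSO and 100% = wells lacking GSTO1-1 enzyme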
# PAD4 FP inh – PAD4 (human) enzyme inhibition; Q9UM07; recombinant PAD4, RCA probe fluorescence polarization; inhibition, % at 6.36 µM; AID 485272; 0.41% of 330,000 active;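 active = percent inhibition above a cutoff equal to the mean of all tested compounds plus 3 SD, cut at about 15% in these data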;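 also: 0% = PAD4 with RCA probe and DMSO and 100% = probe without PAD4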
# LYPLA1 counter – counter-screen for PME1 inhibitors: inhibitors of human LYPLA1; AID 2174; inhibition, % at 5.9 µM; recombinant LYPLA1, FP-Rh probe fluorescence polarization; 0.16% of 320,000 active;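 active = inhibition above the mean of all tested compounds plus 3 SD, set per campaign, cut at about 14% in these data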;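 also: inhibitors block serine hydrolase probe labeling of LYPLA1 so polarization falls; 0% = enzyme with DMSO and 100% = wells lacking LYPLA1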
# Target sequence (O75608 whole entry, looked up): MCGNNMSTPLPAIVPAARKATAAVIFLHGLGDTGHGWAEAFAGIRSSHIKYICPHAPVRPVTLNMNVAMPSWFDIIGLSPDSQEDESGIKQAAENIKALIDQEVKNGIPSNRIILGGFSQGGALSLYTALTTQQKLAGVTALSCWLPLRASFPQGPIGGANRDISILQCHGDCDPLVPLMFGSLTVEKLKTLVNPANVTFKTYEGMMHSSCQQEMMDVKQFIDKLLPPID
# LYPLA2 counter – LYPLA2 (human) inhibition in PME1 counter-screen | recombinant LYPLA2, FP-Rh probe fluorescence polarization | inhibition, % at 5.9 µM | 0.38% of 320,000 active;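 active = inhibition above the screen-wide mean plus 3 SD, limit set per campaign, cut at about 26% in these data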;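 also: 0% = LYPLA2 with DMSO and 100% = wells lacking LYPLA2 enzyme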
# Fam108B counter – blocks mouse Fam108B hydrolase in RBBP9 counter-screen; recombinant Fam108B, FP-Rh probe fluorescence polarization; inhibition, % at 9.51 µM; 0.33% of 300,000 active; AID 1947;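 active = inhibition above the screen mean inhibition plus 3 SD, computed separately per campaign, cut at about 18% in these data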;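 also: inhibitors lower polarization as less probe binds the enzyme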
# PME-1 primary – PME-1 (human) inhibition | Q9Y570 | recombinant PME-1, FP-Rh probe fluorescence polarization | inhibition, % at 5.9 µM | 0.53% of 320,000 active | AID 2130;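 active = inhibition above the campaign mean of all compounds plus 3 SD, cut at about 26% in these data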;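 also: competitive labeling of PME-1 active site by serine hydrolase directed probe; 0% = PME-1 with DMSO and 100% = wells lacking PME-1 enzyme; inhibitors block probe labeling so polarization falls and inhibition rises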
# Target sequence (Q9Y570 whole entry, looked up): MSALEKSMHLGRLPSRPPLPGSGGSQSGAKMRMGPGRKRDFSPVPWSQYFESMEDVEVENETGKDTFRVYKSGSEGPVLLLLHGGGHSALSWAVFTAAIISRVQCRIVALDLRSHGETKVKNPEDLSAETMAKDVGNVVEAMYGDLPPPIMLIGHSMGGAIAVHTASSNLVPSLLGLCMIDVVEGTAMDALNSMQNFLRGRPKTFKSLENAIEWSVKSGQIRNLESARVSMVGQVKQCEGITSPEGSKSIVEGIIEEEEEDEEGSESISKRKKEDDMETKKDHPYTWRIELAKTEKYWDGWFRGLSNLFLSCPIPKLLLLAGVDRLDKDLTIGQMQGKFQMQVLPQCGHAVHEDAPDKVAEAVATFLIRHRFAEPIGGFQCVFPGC
# GSTO1 confirm – confirmation of human GSTO1 inhibitors | AID 2176 | recombinant GSTO1, probe fluorescence polarization | 54% of 2,400 active | shares compounds with GSTO1 inh | inhibition, % at 5.96 µM;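 active = inhibition above the primary screen's cutoff, its mean inhibition plus 3 SD, cut at about 35% in these data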;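 also: loss of polarization as inhibitors block binding of rhodamine sulfonate ester activity probe; 0% = GSTO1 with DMSO and 100% = wells lacking GSTO1 enzyme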
# GSTO1 ABPP inh – GSTO1 (human) inhibition by gel ABPP; inhibition, % at 1 µM; recombinant GSTO1, gel ABPP SE-Rh probe fluorescence; shares compounds with GSTO1 inh; 30% of 130 active;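 active = inhibition of the enzyme GSTO1 above about 75%, limit read from the data; inactive = inhibition below that limit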
# * = called active by the depositor; x = no result given.
SMILES,GSTO1 inh,PAD4 FP inh,LYPLA1 counter,LYPLA2 counter,Fam108B counter,PME-1 primary,GSTO1 confirm,others
CCC(=O)N=c1ccn(C2=Nc3ccccc3NC2=C(C#N)C#N)cc1,63*,-4,-1,8,1,-7,21,
COC(CN(C(=O)CCl)C(C(=O)NC1CCCCC1)c1ccc(Cl)cc1)OC (centres undefined),73*,0,0,1,-5,5,98*,GSTO1 ABPP inh=52
CC(NC(=O)c1ccco1)C(=O)N1CCN(c2ccccc2)CC1 (centres undefined),4,1,5,2,1,3,x,
CCCCOc1ccc(-c2ncc(C(=O)O)c(C)n2)cc1,43*,-1,-2,-1,-5,-3,5,
CC(=O)N1c2ccc(S(=O)(=O)N(C)C3CCCCC3)cc2CC1C (centres undefined),-5,1,1,12,0,7,x,
O=[N+]([O-])c1cccc(C=Nc2cccc3ccccc23)c1O,41*,-10,-1,-1,2,4,4,
CCCN(CC(=O)Nc1ccccc1C)C(=O)CCl,81*,-1,-1,5,2,0,92*,GSTO1 ABPP inh=4
CCCNS(=O)(=O)c1ccc(CCC(=O)NCc2ccco2)cc1,-2,0,-1,5,1,1,x,
O=C(CSc1nnc(NC(=O)c2c(F)cccc2F)s1)NC1CC1,0,0,-3,-1,4,-1,x,
COC(=O)CCC(=O)OC1(C)C(=O)C2=CN(Cc3ccc(OC)cc3)C(c3ccc(OC)cc3)=CC2=C(Br)C1=O (centres undefined),38*,-13,-3,-2,2,3,39*,
CC/C(=N/Nc1ccccc1C)c1cnnc(SC)n1,44*,-4,3,4,4,-4,2,
O=C(CCl)N(c1ccccc1)c1c[nH]c2ccccc12,70*,3,-3,-11,5,2,78*,GSTO1 ABPP inh=34
O=c1c2ccccc2[nH]c2ccc(O)cc12,46*,-2,1,-4,8,-4,21,
Cc1ccc(C(=O)NNC(=O)CSc2nnc(C3CC3)n2C)cc1,3,-1,-3,0,1,-1,x,
Cc1cc(C(=O)CSc2nnc(N)s2)c(C)n1C1CC1,6,-3,4,3,-1,-1,x,
O=C(c1ccccc1)c1coc2c1C(=O)c1ccccc1C2=O,60*,-10,-1,4,7,6,39*,
COc1cc(/C=C/c2[nH]c(=O)[nH]c(=O)c2[N+](=O)[O-])cc([N+](=O)[O-])c1O,53*,0,-1,2,9,-2,68*,
CC1CCC(NC(=O)c2cc(S(=O)(=O)N3CCCCC3)ccc2N2CCOCC2)CC1 (centres undefined),x,1,1,0,x,6,x,
O=S1(=O)c2cccc3cccc(c23)N1CCBr,45*,0,1,7,4,1,51*,
O=C(O)CCCN1C(=O)/C(=C\c2ccccc2OCc2ccccc2)SC1=S,39*,-4,0,14,0,18,48*,
Cc1cc(C(=O)NNC(=O)c2ccccc2[N+](=O)[O-])c(C)o1,x,3,-1,-1,x,3,x,
COC(=O)CCC(=O)OC1(C)C(=O)C=C2C=C(C3CC3)N(CCCCO)C=C2C1=O (centres undefined),46*,2,2,4,-1,2,9,
O=S(=O)(Nc1ccc(O)c2ccccc12)c1ccc(F)cc1,64*,3,1,6,5,4,11,
CC1(c2ccccc2)NC(=O)N(CC(=O)Nc2cccc(C#N)c2)C1=O (centres undefined),4,3,-2,0,5,-1,x,
COc1ccc(NC2=NCC(=O)N2Cc2cccs2)cc1,3,0,2,14,-2,1,x,
SMILES,GSTO1 inh,PAD4 FP inh,LYPLA1 counter,LYPLA2 counter,Fam108B counter,PME-1 primary,GSTO1 confirm,others
CCCCN1C(=O)C(O)(CC(=O)c2ccccn2)c2ccccc21 (centres undefined),9,-3,0,-4,6,-1,x,
Cc1ccc(C)c(NC(=O)CCCCCCCCCCC2COCCO2)c1 (centres undefined),-2,3,4,6,-4,-2,x,
CN(C(=O)c1ccc(NC(=O)Cc2ccc(NC(=O)C3CCN(C(=O)C4CC4)CC3)cc2)cc1)C1CC1,x,-3,4,5,x,1,x,
CC1(C(=O)NC2CCCCC2)CCC(=O)N1Cc1cccnc1 (centres undefined),52*,1,2,-1,2,1,5,
CCN(CC)S(=O)(=O)c1ccc2c(c1)nc(CCC(=O)OCC(=O)Nc1cc(Cl)cc(Cl)c1)n2C,1,3,-14,-20,-11,-4,x,
O=S(=O)(Cc1ccc(Cl)cc1)c1ccccc1-c1nnc(-c2ccc(Cl)cc2)o1,2,-4,3,3,-4,2,x,
CCOC(=O)c1cnc(SC)nc1Oc1cccc(NC(=O)c2cccc(Cl)c2Cl)c1,4,-3,2,3,-4,1,x,
Cc1ccc(/C(N)=N/OC(=O)CN(C)S(=O)(=O)c2ccc(C)cc2)cc1,4,1,-2,22,4,1,x,
O=C(CNC(=S)NC(=O)c1ccc(Br)o1)c1ccccc1,46*,0,-1,6,2,-4,15,
COc1cccc2c1OCC/C2=N\NC(=O)COc1ccccc1C,1,-1,0,5,0,-8,x,
O=c1c2ccccc2nc(COc2ccccc2)n1/N=C/c1ccc(O)c(O)c1,53*,3,-10,-6,4,18,8,
CCN1CCN(CCC2Oc3cc([N+](=O)[O-])ccc3NC2=O)CC1 (centres undefined),-3,2,-2,-3,7,3,x,
CC(=O)NN1C(=O)/C(=C/c2ccc(Br)o2)SC1=S,64*,-32,-5,-17,-5,-17,78*,
O=c1[nH]c(N/N=C/c2ccccc2)nc2ccccc12,-6,2,-3,0,5,12,x,
Cc1cc(Nc2cccc(C(=O)O)c2)n2ncnc2n1,86*,-2,0,-1,2,-3,5,
CCOC(=O)c1cnc(-n2[nH]c(C)cc2=O)[nH]c1=O,42*,-2,-6,-4,-3,-8,4,
CCc1cc[n+](C2=C([O-])c3ccccc3C(=O)/C2=N\S(=O)(=O)c2cccs2)cc1,83*,10,-4,2,10,7,82*,
Cn1ccnc1-c1ccc(-c2nccn2C)cc1,9,1,-2,2,3,-1,x,
Cc1ccccc1-n1ncc2c([N+](=O)[O-])cc([N+](=O)[O-])cc21,39*,-8,1,6,4,4,3,

# From PubChem
